Experimental data from PubChem BioAssay (Tox21).
“And” between values parts separate entries of the source, which are not always exact repeats. Equal entries are not always repeated. Results filed as inconclusive are left out. Some compounds were tested as several samples or in several runs, with calls that do not always agree. The source made the active and inactive calls. Unless noted, calls come from the whole dose curve; as a rule, active = well fitted curve in the direction sought with a large enough effect in the repeat runs; inconclusive = weak or mixed curves; inactive = no such curve, though single readings can be large; an effect the other way counts as inactive or inconclusive.

How the values were obtained:
[1] = qHTS assay to identify small molecule agonists of the hypoxia (HIF-1) signaling pathway - cell viability counter screen (AID 1224844; calls by dose curve; note: nearly all actives have a fitted effect of over 50% in size; note: potency is the fitted concentration of half-maximal effect)
Method in brief: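 HRE-bla ME-180 cells, 2,000/well in 0.5% dialyzed FBS medium, treated 17 h at 37C with compounds. Viability read in the same wells as the bla reporter, by CellTiter-Glo luminescence after 30 min at room temperature.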

[2] = qHTS assay to identify small molecule agonists of H2AX (AID 1224845; active = well fitted activation curve with a large enough effect in the signal ratio in the repeat runs, not every such curve was filed as active; the % refers to the signal ratio; note: potency is the fitted concentration of half-maximal effect)
Method in brief: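 Phospho-H2AX Ser139 measured by HTRF (ex 320 nm; em 665 and 620 nm) after 24 hr antibody incubation. Compounds, 15 concentrations, 0.76% DMSO, were applied to CHO-K1 cells for 3hr at 37C before lysis.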

[3] = qHTS assay to identify small molecule agonists of the hypoxia (HIF-1) signaling pathway (AID 1224846; active = well fitted activation curve with a large enough effect in the signal ratio in the repeat runs, not every such curve was filed as active; the % refers to the signal ratio)
Method in brief: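 HRE-bla ME-180 beta-lactamase reporter cells in medium with 0.5% dialyzed FBS, pre-incubated 5 h then exposed to compounds 17 h at 37C, 5% CO2; reporter induction read with CCF4-AM FRET substrate.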

[4] = qHTS assay to identify small molecule agonists of H2AX - cell viability counter screen (AID 1224847; calls by dose curve; note: nearly all actives have a fitted effect of over 30% in size; note: potency is the fitted concentration of half-maximal effect)
Method in brief: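 Viability of CHO-K1 (wild type) cells after 3 hr compound exposure was measured by CellTiter-Glo luminescence.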

[5] = qHTS RealTime-Glo MT Cell Viability Assay in HEK293 cells - 32 hour (AID 1224868); note: nearly all actives have a fitted effect of over 50% in size; note: potency is the fitted concentration of half-maximal effect
Method in brief: (§1)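 HEK293 cells were seeded at 600 cells/well together with NanoLuc luciferase and cell-permeant prosubstrate, preincubated 5 h at 37 C/5% CO2, then given compound in DMSO by pintool. Luminescence from viable-cell prosubstrate reduction was read repeatedly over 40 h.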

[6] = A CellTox Green Cytotoxicity Assay to monitor cytotoxicity in HEK293 cells - 0 hour (AID 1224869); note: nearly all actives have a fitted effect of over 50% in size
Method in brief: (§2)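 HEK293 cells, 600/well, were preincubated 5 hours and then exposed to compounds at 37 C for up to 40 hours. A cell-impermeant cyanine dye staining dead-cell DNA was read by fluorescence at 0, 8, 16, 24, 32 and 40 h time points.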

[7] = qHTS RealTime-Glo MT Cell Viability Assay in HepG2 cells - 40 hour (AID 1224870); note: nearly all actives have a fitted effect of over 50% in size; note: potency is the fitted concentration of half-maximal effect
Method in brief: (§3)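 Real-time viability: cells seeded at 600 per well together with NanoLuc and cell-permeant prosubstrate, compounds added after 5 h incubation. Luminescence tracked at 0, 8, 16, 24, 32 and 40 h of exposure.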

[8] = A CellTox Green Cytotoxicity Assay to monitor cytotoxicity in HEK293 cells - 40 hour (AID 1224871); note: nearly all actives have a fitted effect of over 45% in size; note: potency is the fitted concentration of half-maximal effect
Method in brief: as §2

[9] = qHTS RealTime-Glo MT Cell Viability Assay in HEK293 cells - 40 hour (AID 1224874); details: RealTime-Glo luminescence; max response: stronger effect = lower value; note: nearly all actives have a fitted effect of over 50% in size; note: potency is the fitted concentration of half-maximal effect
Method in brief: (§4)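 600 cells/well were plated with the nonlytic NanoLuc/prosubstrate reagent, pre-incubated 5 h, then given 23 nL of compound in DMSO. Incubation at 37 C for 40 h, with luminescence from viable-cell-reduced substrate read repeatedly from 0 h.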

[10] = A CellTox Green Cytotoxicity Assay to monitor cytotoxicity in HEK293 cells - 24 hour (AID 1224875); note: nearly all actives have a fitted effect of over 45% in size; note: potency is the fitted concentration of half-maximal effect
Method in brief: as §2

[11] = A CellTox Green Cytotoxicity Assay to monitor cytotoxicity in HepG2 cells - 16 hour (AID 1224876); note: nearly all actives have a fitted effect of over 45% in size; note: potency is the fitted concentration of half-maximal effect
Method in brief: (§5)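 HepG2 cells, 600/well, preincubated 5 h with CellTox Green dye, then exposed to Tox21 compounds in DMSO at 37 C for up to 40 h. Dead-cell DNA fluorescence read at the indicated time point.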

[12] = A CellTox Green Cytotoxicity Assay to monitor cytotoxicity in HepG2 cells - 24 hour (AID 1224878); note: nearly all actives have a fitted effect of over 45% in size; note: potency is the fitted concentration of half-maximal effect
Method in brief: as §5

[13] = A CellTox Green Cytotoxicity Assay to monitor cytotoxicity in HepG2 cells - 40 hour (AID 1224879); note: nearly all actives have a fitted effect of over 40% in size; note: potency is the fitted concentration of half-maximal effect
Method in brief: as §5

[14] = qHTS RealTime-Glo MT Cell Viability Assay in HEK293 cells - 16 hour (AID 1224872); note: nearly all actives have a fitted effect of over 50% in size; note: potency is the fitted concentration of half-maximal effect
Method in brief: as §1

[15] = qHTS RealTime-Glo MT Cell Viability Assay in HepG2 cells - 32 hour (AID 1224877); note: nearly all actives have a fitted effect of over 55% in size; note: potency is the fitted concentration of half-maximal effect
Method in brief: (§6)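 HepG2 cells were seeded at 600 cells/well together with NanoLuc luciferase and a cell-permeant prosubstrate, preincubated 5 h at 37 C/5% CO2, then pin-dosed with compounds in DMSO. Nonlytic luminescence from viable cells was read at each time point.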

[16] = qHTS RealTime-Glo MT Cell Viability Assay in HepG2 cells - 24 hour (AID 1224867); note: nearly all actives have a fitted effect of over 50% in size; note: potency is the fitted concentration of half-maximal effect
Method in brief: as §6

[17] = qHTS RealTime-Glo MT Cell Viability Assay in HepG2 cells - 8 hour (AID 1224873); note: nearly all actives have a fitted effect of over 55% in size; note: potency is the fitted concentration of half-maximal effect
Method in brief: as §3

[18] = qHTS RealTime-Glo MT Cell Viability Assay in HEK293 cells - 0 hour (AID 1224880)
Method in brief: as §4

[19] = qHTS assay to identify small molecule antagonists of the estrogen related receptor (ERR) signaling pathway from Tox21 library (AID 1224848); note: nearly all actives have a fitted effect of over 50% in size; note: potency is the fitted concentration of half-maximal effect
Method in brief: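 Reading was by luminescence 30 min after ONE-Glo addition. Before that, ERR cells at 2,000 per well had rested 6 h at 37 C/5% CO2 and then received pin-tooled compounds in DMSO for 18 h at 37 C.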

[20] = qHTS assay to identify small molecule agonists of the estrogen related receptor (ERR) signaling pathway from Tox21 library (AID 1224849; calls by dose curve; note: nearly all actives have a fitted effect of over 15% in size); details: ERR reporter cell line, ONE-Glo luciferase, 18 h; at 92.4 µM (top of the series) unless noted
Method in brief: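 ERR reporter cells (NTP line) pre-incubated 6 hours at 37 C, then exposed to compounds for 18 hours at 37 C. ONE-Glo luciferase luminescence was read after 30 minutes at room temperature.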
% is set by controls: 0 for no effect and ±100 for the full control effect.

CCCCCCCCOc1ccccc1C(=O)Nc1ccc(C(=O)OCC[N+](C)(CC)CC)cc1
inactive: Potency [2] | Potency [3] | Potency [6] | Potency [7]
active: Potency [1] 7.56 µM | Potency [4] 24.7 µM | Potency [5] 19 µM | Potency [8] 26.8 µM | Potency [9] 21.3 µM | Potency [10] 23.9 µM | Potency [11] 23.9 µM | Potency [12] 26.8 µM | Potency [13] 23.9 µM

C/C=C1/C(=O)C[C@H]2[C@@H]3CCC4=CC(=O)CC[C@]4(C)[C@H]3CC[C@]12C
active: Potency [5] 48.8 µM | Potency [14] 43.5 µM | Potency [9] 48.8 µM | Potency [13] 43.5 µM
inactive: Potency [1] | Potency [2] | Potency [3] | Potency [4] | Potency [6] | Potency [7] | Potency [10] | Potency [15]

NNC(=O)c1cccc(C(=O)NN)c1
inactive: Potency [1] | Potency [2] | Potency [3] | Potency [16] | Potency [5] | Potency [6] | Potency [7] | Potency [8] | Potency [14] | Potency [17] | max response [9] -2.8% | Potency [10] | Potency [11] | Potency [15] | Potency [12] | Potency [13] | Potency [18]

CCCCC(CC)CN=C(N)NC(N)=NCCCCCCN=C(N)NC(N)=NCC(CC)CCCC (stereo not drawn)
inactive: Potency [2] | activity change, positive = activation [20] -65.1% [at 42.5 µM] | Potency [6]
active: Potency [1] 23.9 µM | Potency [4] 43.8 µM | Potency [19] 6.68 µM | Potency [16] 8.49 µM | Potency [5] 5.35 µM | Potency [7] 8.49 µM | Potency [8] 8.49 µM | Potency [14] 6.74 µM | Potency [17] 19 µM | Potency [9] 4.25 µM | Potency [10] 7.56 µM | Potency [11] 8.49 µM | Potency [15] 8.49 µM | Potency [12] 9.52 µM | Potency [13] 8.49 µM

O=C(OCC(COC(=O)c1ccccc1)(COC(=O)c1ccccc1)COC(=O)c1ccccc1)c1ccccc1
inactive: Potency [1] | Potency [2] | Potency [4] | Potency [19] | activity change, positive = activation [20] 9.84% | Potency [16] | Potency [6] | Potency [7] | Potency [11] | Potency [15] | Potency [12] | Potency [13] | Potency [18]
active: Potency [5] 48.9 µM | Potency [14] 43.6 µM | Potency [9] 48.9 µM

C=CC(=O)OCC(CO)(COC(=O)C=C)COC(=O)C=C
active: Potency [1] 4.38 µM and 17.4 µM | Potency [2] 14.2 µM | Potency [19] 8.66 µM and 13.7 µM | Potency [16] 11 µM and 12.3 µM | Potency [5] 3.48 µM | Potency [7] 12.3 µM and 19.5 µM | Potency [8] 2.76 µM and 9.77 µM | Potency [14] 5.51 µM | Potency [9] 3.48 µM | Potency [10] 43.6 µM | Potency [15] 12.3 µM and 17.4 µM | Potency [12] 9.81 µM | Potency [13] 11 µM and 24.5 µM
inactive: Potency [4] | activity change, positive = activation [20] -68.9% and -80.3% | Potency [6] | Potency [11] | Potency [18]

O=C1C=CC(=O)N1
active: Potency [1] 11.3 µM | Potency [2] 14.6 µM | Potency [4] 82.2 µM | Potency [16] 22.5 µM | Potency [5] 12.6 µM | Potency [7] 22.5 µM | Potency [8] 17.8 µM | Potency [14] 15.9 µM | Potency [17] 44.8 µM | Potency [9] 11.3 µM | Potency [10] 20 µM | Potency [11] 25.2 µM | Potency [15] 22.5 µM | Potency [12] 20 µM | Potency [13] 17.8 µM
inactive: Potency [19] | activity change, positive = activation [20] -71.7% | Potency [18]

CC[C@H](c1ccc(O)cc1)[C@@H](CC)c1ccc(O)cc1
54.9 µM (active) and inactive: Potency [1]
active: Potency [5] 27.5 µM | Potency [9] 24.5 µM | Potency [11] 49 µM | Potency [12] 49 µM | Potency [13] 49 µM
101 µM (active) and inactive: Potency [4]
inactive: Potency [2] | Potency [16] | Potency [6] | Potency [7] | Potency [14] | Potency [17] | Potency [10] | Potency [15]
34.7 µM (active) and inactive: Potency [8]

Cc1[nH]cnc1C[C@H]1CCc2c(C)c3ccccc3n2C1=O
inactive: Potency [1] | Potency [2] | activity change, positive = activation [20] -63.7% | Potency [18]
active: Potency [4] 87.6 µM | Potency [19] 26.6 µM | Potency [16] 38 µM | Potency [5] 23.9 µM | Potency [7] 42.6 µM | Potency [8] 47.8 µM | Potency [9] 23.9 µM | Potency [10] 47.8 µM | Potency [11] 38 µM | Potency [12] 38 µM | Potency [13] 33.8 µM

Cc1onc(-c2c(Cl)cccc2Cl)c1C(=O)N[C@@H]1C(=O)N2[C@@H]1SC(C)(C)[C@@H]2C(=O)O
inactive: Potency [1] | Potency [2] | Potency [4] | Potency [19] | Potency [16] | Potency [5] | Potency [6] | Potency [7] | Potency [8] | Potency [14] | Potency [17] | max response [9] 9.42% | Potency [10] | Potency [11] | Potency [15] | Potency [13] | Potency [18]

CN(C)[C@@H]1C(=O)C(C(N)=O)=C(O)[C@@]2(O)C(=O)C3=C(O)c4c(O)ccc(Cl)c4[C@@H](O)[C@H]3C[C@@H]12
inactive: Potency [1] | Potency [2] | Potency [4] | Potency [19] | Potency [16] | Potency [5] | Potency [6] | Potency [7] | Potency [8] | Potency [14] | Potency [17] | max response [9] -2.42% | Potency [10] | Potency [11] | Potency [15] | Potency [12] | Potency [13] | Potency [18]
